Laboratory results taken from the supplement of paper PMC11624193, “Coupling cellular drug-target engagement to downstream pharmacology with CeTEAM” (Nature Communications, 2024).
“And” between values parts separate entries of the source, which are not always exact repeats. Equal entries are not always repeated. Structures can show the parent of a compound that is named as a salt. A number with no mark means an inactive call.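 Rule for the calls: active = log2 fold change beyond 2 SD from the library mean after excluding viability outliers; inactive = within 2 SD.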

Target: PARP1 L713F-nLuc biosensor (HCT116) (UniProt P09874)
Sequence (P09874 whole entry L713F, looked up): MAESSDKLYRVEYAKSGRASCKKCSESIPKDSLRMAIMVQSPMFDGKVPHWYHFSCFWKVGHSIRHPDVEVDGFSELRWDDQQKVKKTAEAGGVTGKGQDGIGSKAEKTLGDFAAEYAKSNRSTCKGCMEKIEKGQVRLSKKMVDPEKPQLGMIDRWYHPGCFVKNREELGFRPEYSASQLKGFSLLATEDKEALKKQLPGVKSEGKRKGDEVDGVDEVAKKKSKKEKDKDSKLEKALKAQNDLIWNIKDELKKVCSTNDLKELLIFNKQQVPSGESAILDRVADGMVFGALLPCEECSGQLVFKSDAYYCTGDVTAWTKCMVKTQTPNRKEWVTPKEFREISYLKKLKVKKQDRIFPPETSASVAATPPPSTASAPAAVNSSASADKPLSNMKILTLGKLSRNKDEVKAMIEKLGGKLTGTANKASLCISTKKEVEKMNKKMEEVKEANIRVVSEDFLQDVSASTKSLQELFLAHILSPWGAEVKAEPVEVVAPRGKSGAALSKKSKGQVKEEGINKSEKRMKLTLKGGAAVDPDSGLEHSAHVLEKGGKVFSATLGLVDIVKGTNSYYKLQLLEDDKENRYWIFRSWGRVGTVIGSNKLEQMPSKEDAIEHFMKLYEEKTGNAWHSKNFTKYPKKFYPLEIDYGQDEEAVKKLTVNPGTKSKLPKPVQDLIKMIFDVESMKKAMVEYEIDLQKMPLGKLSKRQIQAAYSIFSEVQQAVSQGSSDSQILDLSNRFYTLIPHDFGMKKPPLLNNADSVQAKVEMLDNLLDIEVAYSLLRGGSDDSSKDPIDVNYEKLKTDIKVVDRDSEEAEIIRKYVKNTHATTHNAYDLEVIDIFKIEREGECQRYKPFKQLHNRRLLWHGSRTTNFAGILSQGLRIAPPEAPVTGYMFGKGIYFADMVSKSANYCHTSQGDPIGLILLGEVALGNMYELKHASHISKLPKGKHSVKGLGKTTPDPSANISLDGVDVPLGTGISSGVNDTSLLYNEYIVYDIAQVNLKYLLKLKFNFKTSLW
Assay: PARP1 L713F-nLuc/akaLuc ratio relative to DMSO control (biosensor stabilization) (fold change); higher = more PARP1 biosensor stabilization (target engagement / stabilizer), active = hit call of the paper
Settings: stock concentration (mM; final µM = stock mM x 1): 10; 24 h

Row | Structure (SMILES) | PARP1 L713F-nLuc/akaLuc ratio
1 | CC(C)=CCC/C(C)=C/Cc1c(O)c(CC=C(C)C)c2c(c1O)C(=O)C1=C[C@@H]3C[C@H]4C(C)(C)O[C@@](C/C=C(/C)C(=O)O)(C3=O)[C@@]14O2 [Gambogenic acid] | 1.04
2 | Nc1nc(NC2CC2)cc(-c2cccc(Cl)c2Cl)n1 | 1.94
3 | O=C(O)c1ccc2c(c1)nc(NC(=O)c1ccccc1)n2CCCc1ccccc1 | 1.26
4 | O=C(Nc1ccc(Cl)cc1)c1cc2ccccc2cc1O [Naphthol AS-E] | 1.09
5 | C=CC(=O)Nc1cccc(-c2c[nH]cc2CN(C)CCN)c1 | 1.61
6 | CN(C)Cc1ccc(-c2nc3cccc4c3n2CCNC4=O)cc1 | 8.09 (active)
7 | Cc1cc(-c2ccccc2)cc(C(=O)NNS(=O)(=O)c2ccccc2)c1F | 0.665
8 | NC(=O)c1cccnc1 [Nicotinamide] | 0.942
9 | CCN(c1cc(C#CCN2CCOCC2)cc(C(=O)NCc2c(C)cc(C)[nH]c2=O)c1C)[C@H]1CC[C@H](N(C)CCOC)CC1 | 1.57 and 1.94
10 | Cc1cc(N2C[C@@H](C)N[C@@H](C)C2)ncc1-c1ccc(-c2nc3c(ccn3C)c(=O)[nH]2)cc1 | 1.15
11 | CC(=O)N[C@@H](CCCCN)C(=O)Nc1ccc2c(C)cc(=O)oc2c1 | 0.736
12 | CC#CC(=O)N1CC[C@@H](n2c(=O)n(-c3ccc(Oc4ccccc4)cc3)c3c(N)ncnc32)C1 [ONO-4059 (GS-4059) hydrochloride] | 1.06
13 | CC(C)N(C(=O)c1cc(F)ccc1Oc1cncnc1N1CC2(CCN(CC3CCC(NS(C)(=O)=O)CC3)CC2)C1)C(C)C (stereo not drawn) | 0.677
14 | C[C@@H](Oc1cc(-n2cnc3ccc(CN4CCN(C)CC4)cc32)sc1C(N)=O)c1ccccc1C(F)(F)F | 0.601
15 | O=C(Nc1ccccc1-c1cn2c(CN3CCNCC3)csc2n1)c1cnc2ccccc2n1 | 1
16 | Cn1c(Nc2ccc(C(F)(F)F)cc2)nc2cc(Oc3ccnc(-c4ncc(C(F)(F)F)[nH]4)c3)ccc21 | 0.546
17 | S=C(NCc1ccc2c(c1)OCO2)N1CCN(c2ncnc3c2oc2ccccc23)CC1 [Amuvatinib (MP-470)] | 0.659
18 | C[C@H](Nc1ncnc2nc[nH]c12)c1cc2cccc(Cl)c2c(=O)n1-c1ccccc1 [Duvelisib (IPI-145, INK1197)] | 0.838
19 | N#Cc1cccnc1N1CCN(C(=O)c2cccc(Cc3n[nH]c(=O)c4ccccc34)c2)CC1 | 2.72 (active)

Row | Structure (SMILES) | PARP1 L713F-nLuc/akaLuc ratio
20 | COc1ccccc1S(=O)(=O)Nc1ccc2c3c(cc(-n4cnc(C)c4)nc13)C(=O)N2C | 1.04
21 | N#CCC1CCN(c2nc(Nc3ccc(N4CCC(O)CC4)cc3)c3c(=O)[nH]ncc3n2)CC1 [Gusacitinib] | 0.883
22 | COC(=O)c1cc(CN2CCN(C(=N)N)CC2)cc(C(=O)N2CCN(C(=O)c3ccc(C(=N)N)cc3)CC2)c1 [CBB1007 (trihydrochloride)] | 0.723
23 | CC(=O)Nc1cc(Oc2ccc3c(nc(Nc4ccc(F)cc4F)n3C)c2C)ccn1 | 0.89
24 | C=CC(=O)Nc1cc(Nc2nccc(-c3cn(C)c4ccccc34)n2)c(OC)cc1N(C)CCN(C)C [Osimertinib (AZD9291)] | 0.371
25 | O=c1c2c([nH]n1-c1nc3ccccc3s1)CCCC2 | 0.788
26 | C=CC(=O)Nc1cccc(CNc2nc(Nc3ccc(N4CCN(C)CC4)cc3OC)ncc2Cl)c1 | 1.54
27 | O=c1[nH]c(Oc2cnn(Cc3ccccc3)c2)nc2cnccc12 | 0.946
28 | COc1cc(/C=C/C(=O)CC(=O)/C=C/c2ccc(O)c(OC)c2)ccc1O [Curcumin] | 1.12
29 | N#CC[C@H](C1CCCC1)n1cc(-c2ncnc3[nH]ccc23)cn1 [Ruxolitinib] | 0.544
30 | O=C(Nc1cccc(Nc2nccc(Nc3cccc(C(F)(F)F)c3)n2)c1)C1CC1 [Aurora kinase inhibitor-3] | 1.49
31 | Cc1ccc(Nc2nccc(N(C)c3ccc4c(C)n(C)nc4c3)n2)cc1S(N)(=O)=O [Pazopanib] | 1.33
32 | NCCNS(=O)(=O)c1cccc2c(Cl)cccc12 [A-3 (hydrochloride)] | 0.846
33 | CC[C@H](NC(=O)[C@H](C)NC)C(=O)N1C[C@@H](O)C[C@H]1Cc1c(-c2[nH]c3cc(F)ccc3c2C[C@@H]2C[C@H](O)CN2C(=O)[C@H](CC)NC(=O)[C@H](C)NC)[nH]c2cc(F)ccc12 [Birinapant] | 0.946
34 | COc1cc2c(NC3CCN(C)CC3)nc(N3CCCN(C)CC3)nc2cc1OCCCN(C)C | 0.782
35 | O=C(Nc1ccc(-c2ccnc(Nc3ccc(N4CCOCC4)cc3)n2)cc1)C1CCCN1 (stereo not drawn) | 0.659
36 | C/C(=N\NC(=O)c1cccc(S(=O)(=O)N2CCOCC2)c1)c1cc(Cl)ccc1O | 0.495
37 | NC(=O)c1ccccc1 [Benzamide] | 1.08
38 | CC[C@@H]1CN(C(=O)NCC(F)(F)F)C[C@@H]1c1cnc2cnc3[nH]ccc3n12 [Upadacitinib] | 1.32
